The record followed here is PubChem BioAssay (NCATS).

Activity calls are given as the source filed them. Entries that show only a call come without a potency. Calls come from the whole dose curve; as a rule, active = well fitted inhibition curve with a large enough effect; inconclusive = small, poorly fitted or top-dose-only effect; inactive = no such curve, though single readings can be large or run the other way.
Potency is the fitted concentration of half-maximal effect.

The nature of this test: qHTS assay for measurement of the activity of small molecule inhibitors on Zika virus induced Caspase-3 activity in human astrocytoma cells (AID 1224859). As to conditions: SNB-19 ZIKV-induced caspase-3/7, luminescence, 6 h; series mostly up to 45.7 µM. From the text:
National Center for Advancing Translational Sciences [NCATS]
Johns Hopkins University School of Medicine
Increase in the Caspase-3 activity indicates an activation of apoptosis cell death pathway caused by Zika virus infection in certain types of neuronal cells including human neural progenitor cells (hNPCs), astrocytes, and astrocytoma cell line (SNB-19). This cell-based caspase-3 activity assay measures the increased caspase-3 activity in the astrocytoma cell line (SNB-19) after a 6-hour Zika virus infection with a luminescence readout. A decrease in the luminescence signal in this assay by small molecule treatment indicates an inhibitory effect of that small molecule on the Zika virus induced caspase-3 activity that may correlate with its effect on reduction of Zika virus caused cell death.
The medium for SNB-19 cells is composed of RPMI 1640 (ATCC, Cat.# 30-2001), 10% fetal bovine serum (FBS) (GE healthcare Life Sciences, Cat.# SH30071.03), and 1% Pen/Strep (Gibco, Cat.# 15140-122). A Caspase-Glo 3/7 assay kit (catalog number G8092; Promega, Madison, WI) was used to detect caspase-3 activity induced by Zika virus infection in human cells. The reagent mixture was reconstituted as described in the protocol from the manufacturer. Polystyrene tissue culture treated and PDL coated white plates were obtained from Greiner Bio-One (Monroe, NC). Cells were seeded in 384- or 1536-well assay plates and cultured at 37 C with 5% CO2 for 16 to 20 hours. The typical cell seeding density in the 1536-well plate assay is 250 cells/well in 3ul medium for SNB-19 cells in tissue culture treated plates. Compounds were added to cells and incubated for one hour before addition of ZIKV solution to cells (2 FFU/cell). After incubation at 37 C with 5% CO2 for 6 hours, the reagent mixture of Caspase-Glo 3/7 assay kit was added to each well, followed by incubation at room temperature for 30 minutes. The luminescence intensity of the assay plates was measured using a ViewLux plate reader (PerkinElmer). Data were normalized by using the cell-containing wells without ZIKV as a negative control (0% induction of caspase 3/7 activity) and wells containing ZIKV infected cells (Caspase-3 activity induced) as a positive control (100% induction of caspase 3 activity). The percentage inhibitions of the increased Caspase-3 activity by small molecule inhibitors were then calculated.
Regarding `Cc1nc(Nc2ncc(C(=O)Nc3c(C)cccc3Cl)s2)cc(N2CCN(CCO)CC2)n1`, the Potency entry was “inactive”. As to `CN(C)c1ccc(O)c2c1C[C@H]1C[C@H]3[C@H](N(C)C)C(=O)C(C(N)=O)=C(O)[C@@]3(O)C(=O)C1=C2O`, the Potency result is “inactive”. To `COc1cc(Nc2c(C#N)cnc3cc(OCCCN4CCN(C)CC4)c(OC)cc23)c(Cl)cc1Cl` belongs “inactive”. Consider `O=c1c(O)c(-c2ccc(O)cc2O)oc2cc(O)cc(O)c12`, for which the Potency result is “inactive”.

With `COC(=O)C1=C(C)NC(C)=C(C(=O)OCCCN2CCC(c3ccccc3)(c3ccccc3)CC2)C1c1cccc([N+](=O)[O-])c1` (stereo not given), the Potency result is “inactive”. The entry for `Clc1ccc2c(N3CCN(CCCN4CCN(c5ccnc6cc(Cl)ccc56)CC4)CC3)ccnc2c1` is “inactive”; for `NNc1nncc2ccccc12` it is “inactive”.

With `CCC(C)(Oc1ccc(C2(c3ccc(OC(C)(CC)C(=O)O)cc3)CCCCC2)cc1)C(=O)O` (stereo not given), the Potency entry was “inactive”.

Turning to `O=C(NCC1CCCCN1)c1cc(OCC(F)(F)F)ccc1OCC(F)(F)F` (stereo not given), the Potency result is “inactive”. To `Clc1ccc(C(Cn2ccnc2)OCc2ccc(Sc3ccccc3)cc2)c(Cl)c1` (stereo not given) belongs “inactive”.

Take `CCCCc1ccc2nc(NC(=O)OC)[nH]c2c1`: the Potency result is “inactive”.

As for `C[Se]CCC(N)C(=O)O` (stereo not given), the Potency result is “inactive”. To `COCCCN1CCC(NC(=O)c2cc(Cl)c(N)c3c2OCC3)CC1` belongs “inactive”; to `CCOc1cc(CC(=O)N[C@@H](CC(C)C)c2ccccc2N2CCCCC2)ccc1C(=O)O`, “inactive”; to `CC1=C(C)C(=O)C(C(CCCCCC(=O)O)c2ccccc2)=C(C)C1=O` (stereo not given), “inactive”. To `CCC1=C(C)CN(C(=O)NCCc2ccc(S(=O)(=O)NC(=O)NC3CCC(C)CC3)cc2)C1=O` (stereo not given) belongs “inactive”; to `CN(C)C(=O)[C@H](O)[C@H](Cc1ccccc1)NC(=O)c1cc2cc(Cl)ccc2[nH]1`, “inactive”; to `c1ccc2[nH]c(-c3cscn3)nc2c1`, 16.6 µM (active). As to `CCC[C@@H]1C[C@@H](C(=O)N[C@@H]([C@H]2O[C@H](SC)[C@H](O)[C@@H](O)[C@H]2O)[C@@H](C)O)N(C)C1`, the Potency result was “inactive”. For the compound `Cc1cc(Cl)ccc1OCCCC(=O)NO`, the Potency entry was “inactive”. The entry for `O=C1c2ccccc2-c2n[nH]c3cccc1c23` is “inactive”; for `O=C1c2c(O)cc(O)cc2OC(c2ccc(O)c(O)c2)C1O` (stereo not given) it is “inactive”. `COc1cc2c(N3CCN(C(=O)Nc4ccc(OC(C)C)cc4)CC3)ncnc2cc1OCCCN1CCCCC1`: the Potency result is “inactive”. The entry for `Oc1ccc(-c2nc(-c3ccc(F)cc3)c(-c3ccncc3)[nH]2)cc1` is “inactive”; for `COC(=O)C1=C(C)NC(C)=C(C(=O)OC(C)C)C1c1cccc2nonc12` (stereo not given) it is “inactive”; for `CN(c1nccc(=O)[nH]1)C1CCN(c2nc3ccccc3n2Cc2ccc(F)cc2)CC1` it is “inactive”. To `COc1cc2nc(N3CCN(C(=O)C4CCCO4)CC3)nc(N)c2cc1OC` (stereo not given) belongs 14.8 µM (active); to `CCCCC(CC)COC(=O)C(C#N)=C(c1ccccc1)c1ccccc1` (stereo not given), “inactive”; to `O=C(CCc1ccc(O)cc1)c1c(O)cc(O)cc1O`, “inactive”. The figure for `CCCS(=O)c1ccc2nc(NC(=O)OC)[nH]c2c1` (stereo not given) is 20.9 µM (active). On to `N=C(N=C(N)N)N1CCOCC1`, for which the Potency entry is “inactive”. To `CCOC(=O)C1=C(O)C(=O)N(Cc2ccccc2)C1` belongs “inactive”. The entry for `N[C@@H](Cc1cc(I)c(Oc2cc(I)c(O)c(I)c2)c(I)c1)C(=O)O` is “inactive”. Turning to `CC(C)C[C@H](NC(=O)[C@H](Cc1ccccc1)NC(=O)c1cnccn1)B(O)O`, the Potency result was “inactive”.

Consider `O=P(O)(O)C(O)(Cn1ccnc1)P(=O)(O)O`, for which the Potency result was “inactive”. The entry for `Cc1cc(=O)oc2cc(O)ccc12` is “inactive”; for `Cc1nc2n(c(=O)c1CCN1CCC(c3noc4cc(F)ccc34)CC1)CCCC2` it is “inactive”; for `O=C(NOCC1CC1)c1ccc(F)c(F)c1Nc1ccc(I)cc1Cl` it is “inactive”. The entry for `Clc1ccc(C(Cn2ccnc2)OCc2ccsc2Cl)c(Cl)c1` (stereo not given) is “inactive”. As to `Cc1cccc(-c2[nH]ncc2-c2ccc3ncccc3n2)n1`, the Potency entry is “inactive”.
